In all, about 18,000 sequences were measured (“log2 normalized intensity”: median about 0.39, highest 2% from about 6.6 on). This excerpt belongs to a sample that is enriched for the highest values.

For the test, the target named is T1, HNF4alpha2 (COS-7 nuclear extract) (Homo sapiens, UniProt P41235 1-474).
T1 sequence: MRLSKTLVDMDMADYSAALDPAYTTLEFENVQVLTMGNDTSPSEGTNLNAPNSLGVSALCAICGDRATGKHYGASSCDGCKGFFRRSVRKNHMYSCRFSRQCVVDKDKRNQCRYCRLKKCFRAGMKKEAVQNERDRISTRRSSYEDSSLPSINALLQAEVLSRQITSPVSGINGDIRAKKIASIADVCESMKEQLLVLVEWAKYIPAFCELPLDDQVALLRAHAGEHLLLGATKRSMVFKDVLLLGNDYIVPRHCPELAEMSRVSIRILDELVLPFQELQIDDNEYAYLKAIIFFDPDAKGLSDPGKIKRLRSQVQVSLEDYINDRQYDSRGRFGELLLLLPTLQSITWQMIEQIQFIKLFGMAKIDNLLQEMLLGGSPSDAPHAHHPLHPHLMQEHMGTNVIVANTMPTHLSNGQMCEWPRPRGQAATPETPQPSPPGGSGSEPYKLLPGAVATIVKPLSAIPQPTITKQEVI
In words: protein-binding microarray; COS-7 nuclear extract on double-stranded Agilent 4x180k PBM; binding buffer, salt, pH and temperature not given in the material; high values mean tight binding. The conditions noted are these: chain copies: 2; label: 3' end of strand 1 on the slide; dsDNA, one strand shown. Summed up: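 Nuclear extracts from COS-7 cells expressing a transiently transfected human HNF4α isoform were put on a custom Agilent SurePrint G3 4x180k array carrying ~44,000 double-stranded ~60-nt test sequences in quadruplicate. Imaging used an Agilent G2565CA scanner at 2-µm resolution. Binding signal is the background-corrected, normalized gProcessedSignal from Agilent software.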
Consider “GAGCTTTTACCTCAAATAAAGGTCAGAGTCGCCTAGGGAGATTAGAGTATCGGTCGA”, for which the binding signal was determined as 1.79 log2 normalized intensity.
The result for “CCTCTGTCTCTCAGGCACAGCTCGACCTTTGCCTAGGGAGATTAGAGTATCGGTCGA” reads 5.94 log2 normalized intensity; that for “AATGGAAGAATCACAGTGTGGGGCAAATCTGCCTAGGGAGATTAGAGTATCGGTCGA”, -0.752 log2 normalized intensity; that for “GGTGAGATAAGAAGACTCCAGGGGACTGCCGCCTAGGGAGATTAGAGTATCGGTCGA”, -0.872 log2 normalized intensity.
As for “CACCTTCAGTCACACTGTTTGCGCAAACTAGCCTAGGGAGATTAGAGTATCGGTCGA”, the figure is -0.824 log2 normalized intensity.
Consider “AAGAAATAAAAACAGCTGGGTTCCAAAAGGGCCTAGGGAGATTAGAGTATCGGTCGA”, for which the binding signal turned out to be 0.155 log2 normalized intensity.
As for “CAGTACTGAAACATGCCTATGACCGAGGGTGCCTAGGGAGATTAGAGTATCGGTCGA”, the figure is 0.809 log2 normalized intensity.
For “ATTCTCACCACTAGGAAACTGACCTTTGCTGCCTAGGGAGATTAGAGTATCGGTCGA”, the binding signal was determined as 5.16 log2 normalized intensity.
Consider “CTGGGAAGATTAAGGAAGGAAGGTGCTTATGCCTAGGGAGATTAGAGTATCGGTCGA”, for which the binding signal stood at -0.85 log2 normalized intensity.
Turning to “GTCTTGAGCGCAAATGATCAAAGGTCGGTTGCCTAGGGAGATTAGAGTATCGGTCGA”, the binding signal turned out to be 5.6 log2 normalized intensity.
As for “ACCTTTGACCTGGTACTATGACCTTTCACCGCCTAGGGAGATTAGAGTATCGGTCGA”, the figure is 7.01 log2 normalized intensity.
As for “CTTTATCTAGATAAGTTTATTTACTTATGTGCCTAGGGAGATTAGAGTATCGGTCGA”, the figure is 1.49 log2 normalized intensity.
As for “ATTGGAAGCTCTTTCCCTCCACCAAGTTTCGCCTAGGGAGATTAGAGTATCGGTCGA”, the figure is 0.191 log2 normalized intensity; as for “CCCTCGACCTTTGCCCTCCATAAGGGGGAGGCCTAGGGAGATTAGAGTATCGGTCGA”, 6.24 log2 normalized intensity.
Consider “TATTTAGACTCAGCATGTCTTCTGACCTTTGCCTAGGGAGATTAGAGTATCGGTCGA”, for which the binding signal was 6.51 log2 normalized intensity.
Consider “CGGGTGAAGGTTAAATAGCTCATTAAGCTTGCCTAGGGAGATTAGAGTATCGGTCGA”, for which the binding signal was -0.974 log2 normalized intensity.
The result for “GATGTTTAGCTATCAGTGTTGACCTCTGGAGCCTAGGGAGATTAGAGTATCGGTCGA” reads 5.32 log2 normalized intensity.
As for “TGCACATTCCCTCCAGCAGGGGATGCCCTTGCCTAGGGAGATTAGAGTATCGGTCGA”, the figure is 2.38 log2 normalized intensity.
As for “TTTGGACTTTGGACTTGGGACTTTCGAGTTGCCTAGGGAGATTAGAGTATCGGTCGA”, the figure is 7.8 log2 normalized intensity.
Turning to “GGTGGGCTGCTCCCAGTGCCCTTTGAACTCGCCTAGGGAGATTAGAGTATCGGTCGA”, the binding signal was 8.32 log2 normalized intensity.
The result for “CCAGTTCTTTTGACCTTTGCCTCATTCTTAGCCTAGGGAGATTAGAGTATCGGTCGA” reads 6.03 log2 normalized intensity; that for “CTTTCATACGTTTAACAGTTCCTCCTGGAAGCCTAGGGAGATTAGAGTATCGGTCGA”, 1.18 log2 normalized intensity.
The result for “TGGACAACTGTACTTTGGACTGGGGACCTGGCCTAGGGAGATTAGAGTATCGGTCGA” reads 5.1 log2 normalized intensity; that for “CTTTCTCCTCCCCTCCCCTCCCCCCACTCAGCCTAGGGAGATTAGAGTATCGGTCGA”, 6.94 log2 normalized intensity.
The result for “AGAGCACAACCTTTGGCCGTGCATGCTTGGGCCTAGGGAGATTAGAGTATCGGTCGA” reads 1.84 log2 normalized intensity; that for “GAATGTTGAACCTTTCTTTGTCTTTGCAATGCCTAGGGAGATTAGAGTATCGGTCGA”, 2.02 log2 normalized intensity; that for “CCCCTAAAGGAGGCAAGGTCCAAACTTCTCGCCTAGGGAGATTAGAGTATCGGTCGA”, 1.7 log2 normalized intensity.
Regarding “TAAGATTCTGGTCAAAGGTCAATGAAGCTCGCCTAGGGAGATTAGAGTATCGGTCGA”, the binding signal is 5.93 log2 normalized intensity.
With “CCTCGCCTATGGTATGTATGGAATGTCACTGCCTAGGGAGATTAGAGTATCGGTCGA”, the binding signal was found to be 1.63 log2 normalized intensity.
Regarding “CCACTTTGAATCAGGAGAGCATCTGAGTGTGCCTAGGGAGATTAGAGTATCGGTCGA”, the binding signal was 1.15 log2 normalized intensity.
Consider “GTGGGAGAGCAAGGGTCAAGGGTCATTTGTGCCTAGGGAGATTAGAGTATCGGTCGA”, for which the binding signal came to 6.7 log2 normalized intensity.
“TTTGAACACCTCTTCTTTCTTCTCTGGTACGCCTAGGGAGATTAGAGTATCGGTCGA”: the binding signal was 1.58 log2 normalized intensity.
The result for “CTGAACTTTAAACTGGTGTGTCTTGCCTTTGCCTAGGGAGATTAGAGTATCGGTCGA” reads 2.06 log2 normalized intensity; that for “AGACATCGACCTTTGTGGGCTTCAGACATTGCCTAGGGAGATTAGAGTATCGGTCGA”, 1.71 log2 normalized intensity.
The result for “ATCTCAAATAGCTGGGTCTCACTCTGACCCGCCTAGGGAGATTAGAGTATCGGTCGA” reads 3.32 log2 normalized intensity; that for “AGTATCATGTTGGCATTCCAGGATGAAGGAGCCTAGGGAGATTAGAGTATCGGTCGA”, 0.674 log2 normalized intensity; that for “TTTTTGGCCTTTACCCCTTGAGTTTGAACTGCCTAGGGAGATTAGAGTATCGGTCGA”, 3.59 log2 normalized intensity.
As for “AACAAAAAGGGCAAAGGTCAGCTCATTCCCGCCTAGGGAGATTAGAGTATCGGTCGA”, the figure is 6.63 log2 normalized intensity; as for “CTTTGACCCTGTTTTGTAAACTCCCTTTGAGCCTAGGGAGATTAGAGTATCGGTCGA”, 1.78 log2 normalized intensity; as for “GTTTACTCATGTGGTCCTAAGACTGACCTTGCCTAGGGAGATTAGAGTATCGGTCGA”, 3.77 log2 normalized intensity.
As to “CCCTTTGCACATGCCCCTCCCAGGGACACAGCCTAGGGAGATTAGAGTATCGGTCGA”, the binding signal was 3.12 log2 normalized intensity.
The result for “CCTGAGGTGTGAGAGGGCAAAGGTCACAGCGCCTAGGGAGATTAGAGTATCGGTCGA” reads 8.02 log2 normalized intensity; that for “TGCACTTTGACCGCTCATTTGATCCTCACAGCCTAGGGAGATTAGAGTATCGGTCGA”, 3.87 log2 normalized intensity.
As for “CTGGTCGACCTCCCCGTCACCCTCCCCGCCGCCTAGGGAGATTAGAGTATCGGTCGA”, the figure is 6 log2 normalized intensity.
With “AAGAGCCAAAATGTGTTAGGCAAGCAAACTGCCTAGGGAGATTAGAGTATCGGTCGA”, the binding signal is -0.953 log2 normalized intensity.
For the sequence “GATGCTAGGTTTGTGAGTCCAAAGGTCAGCGCCTAGGGAGATTAGAGTATCGGTCGA”, the binding signal is 9.14 log2 normalized intensity.
As for “TGACAACTGAATGTGACCTTTTGGACCACAGCCTAGGGAGATTAGAGTATCGGTCGA”, the figure is 6.82 log2 normalized intensity; as for “TCATTTTACAGATAAGGAAACCAAGGTCCAGCCTAGGGAGATTAGAGTATCGGTCGA”, 1.45 log2 normalized intensity.
The result for “TGGGGTATCAGGTGGTGATGGTGGGAGGGAGCCTAGGGAGATTAGAGTATCGGTCGA” reads 0.113 log2 normalized intensity; that for “TTGCCCTTTGCCCAACCCTCTCCCACTCCCGCCTAGGGAGATTAGAGTATCGGTCGA”, 4.91 log2 normalized intensity; that for “CCTCCTGCCCTATGTCCTCCAGCTCTTGGGGCCTAGGGAGATTAGAGTATCGGTCGA”, 1.53 log2 normalized intensity.
“GGGCGAGAGAGTTCTATGGGATGACCTTTGGCCTAGGGAGATTAGAGTATCGGTCGA”: the binding signal is 6.25 log2 normalized intensity.
The result for “ATGTTAGTCTTGAGTCCCAAAGTCCAAAGGGCCTAGGGAGATTAGAGTATCGGTCGA” reads 5.42 log2 normalized intensity; that for “TAGGGCCTTGCTATGGAGTGGACTTTGGCTGCCTAGGGAGATTAGAGTATCGGTCGA”, 6.16 log2 normalized intensity; that for “CCCTCCCTAAATCCAGAGGTATTTGGCCCAGCCTAGGGAGATTAGAGTATCGGTCGA”, 1.59 log2 normalized intensity.
Regarding “GAACATGGACTTTGAACCTCTCTTCTTTTTGCCTAGGGAGATTAGAGTATCGGTCGA”, the binding signal came to 7.25 log2 normalized intensity.
As for “GGCTTCTGGACTATGCCTTGAACTTTAAGGGCCTAGGGAGATTAGAGTATCGGTCGA”, the figure is 2.21 log2 normalized intensity.
The result for “AATTCCCTGCAAGGACAAAGGTCATGTTTTGCCTAGGGAGATTAGAGTATCGGTCGA” reads 6.26 log2 normalized intensity; that for “AGCAGTCTGAGTAGGAAAGACTTGCTCATTGCCTAGGGAGATTAGAGTATCGGTCGA”, -0.18 log2 normalized intensity.
For the sequence “GGGGCAGAGTGAGCAGCACTTTTGGAGTTTGCCTAGGGAGATTAGAGTATCGGTCGA”, the binding signal was 1.51 log2 normalized intensity.
As for “CATTCACATGACCTTTGTCCGTTCCTGCCTGCCTAGGGAGATTAGAGTATCGGTCGA”, the figure is 5.92 log2 normalized intensity.
As for “ACGTCTGTTAACCAAGATACTGGGTCAGAGGCCTAGGGAGATTAGAGTATCGGTCGA”, the figure is 1.11 log2 normalized intensity; as for “GTAGTGGGGAGGGCATGGACTTTGGAATTAGCCTAGGGAGATTAGAGTATCGGTCGA”, 7.37 log2 normalized intensity.
As for “AGATATCAGAAATGCATGAGTGACCTTTATGCCTAGGGAGATTAGAGTATCGGTCGA”, the figure is 4.97 log2 normalized intensity; as for “TTAGCTTCCTCCCTTGGAATGTGACCTTAGGCCTAGGGAGATTAGAGTATCGGTCGA”, 4.12 log2 normalized intensity.
As to “AACACAGGTGACCTTTGCTCCGGTTCCCAAGCCTAGGGAGATTAGAGTATCGGTCGA”, the binding signal was found to be 6.26 log2 normalized intensity.
The result for “CCTTTTATTTTCTTATCTGCCTAGGCATTTGCCTAGGGAGATTAGAGTATCGGTCGA” reads 1.33 log2 normalized intensity; that for “AAGGGTCAAGGGTCATTTGTTTTTACAGACGCCTAGGGAGATTAGAGTATCGGTCGA”, 6.27 log2 normalized intensity.
The result for “TCTGCAAACACCCCTCCCCCACACAGACAAGCCTAGGGAGATTAGAGTATCGGTCGA” reads 5.01 log2 normalized intensity; that for “CCATACCTCTTGCGTGTTATCTATGGAACAGCCTAGGGAGATTAGAGTATCGGTCGA”, 1.5 log2 normalized intensity.
The result for “CTGCAGATTGACTCAGGCATTCTGACCTTTGCCTAGGGAGATTAGAGTATCGGTCGA” reads 6.93 log2 normalized intensity; that for “ATATCTATATGTTTACATATCACTGTACTCGCCTAGGGAGATTAGAGTATCGGTCGA”, 2.08 log2 normalized intensity; that for “CTACAGGGTATGAATTTAACCTTTGCTCTCGCCTAGGGAGATTAGAGTATCGGTCGA”, 6.87 log2 normalized intensity.
On to “TGTGAGTCCAGTTGAATGATGGCGAGTGTGGCCTAGGGAGATTAGAGTATCGGTCGA”, for which the binding signal stood at 1.62 log2 normalized intensity.
As for “GGGAGGAGGGCAACCTTTGAACTGGGTCTTGCCTAGGGAGATTAGAGTATCGGTCGA”, the figure is 4.09 log2 normalized intensity.
As for “TCCTCTTATCTTCAGGTTTGCTAATATCTGGCCTAGGGAGATTAGAGTATCGGTCGA”, the figure is 1.35 log2 normalized intensity.

Source of the values: article PMC10726135, “HNF4α isoforms regulate the circadian balance between carbohydrate and lipid metabolism in the liver”.
